# Results as given in PubChem BioAssay.
# Calls of active or inactive are those of the source.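 Rule for the calls, unless noted: active = fluorescence slope after compound addition differing from the mean of all screened samples at 99.7% confidence, in either direction; inactive = the rest.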
# Legend:
# [1] = inhibitors of TNFa-induced NFkB p65 translocation, primary screen, imaging, HUVEC, MLSMR starter and 10KST1 sets (AID 438;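 active = inhibition above 20% together with a positive visual image hit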;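 note: compound added about 3h40 before a 20 min TNFalpha stimulation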;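 for inhibition: signal is the nuclear over cytoplasmic p65 intensity ratio per well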); details: HUVEC TNFa-induced p65 nuclear translocation; cell count: measured here: nuclei count (cytotoxicity indicator), at 2.08 µM; inhibition: at 2 µM, stronger effect = higher value, 0% TNFa-plus-vehicle, 100% no-TNFa wells
# [2] = inhibitors of mutant huntingtin aggregation, primary screen, imaging, exon1htt(103Q)mCFP cells, high-content imaging (AID 483;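 active = visual image review flags a hit and inhibition of aggregation exceeds 20%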;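 note: compound exposure lasted 3 days before fixation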;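 for nuclei count: percent of the per-plate median nuclei count of sample wells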); details: exon1htt(103Q)mCFP cell line, aggregate imaging, at 2 µM; inhibition of aggregation: stronger effect = higher value; nuclei count: measured here: cell count, toxicity
# [3] = inhibitors of E-selectin induction by TNFa, primary screen, imaging, HUVEC, immunofluorescence, MLSMR starter and 10KST1 sets (AID 487;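 active = visually confirmed hit in the image check and inhibition above 20%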;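 for inhibition: signal is fraction of cell area covered by stained E-selectin grains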;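 for nuclei count: 100% = median nuclei count of all wells on the same plate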); details: HUVEC TNFalpha-induced E-selectin immunofluorescence imaging, at 2 µM; inhibition: stronger effect = higher value; nuclei count: measured here: cell number, toxicity
# [4] = target: Voltage-gated potassium channel subunit beta-2 (Rattus norvegicus) (UniProt P62483); experiment: KvBeta enzyme negative modulators, primary screen, biochemical, NADPH fluorescence (AID 622;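 active = fluorescence slope higher than the sample average by over 3 SD, cut at about -0.22 in these data, passing the limit was not always enough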;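 note: slope of raw intensity against log time taken from 70 to 1610 s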); details: recombinant KvBeta, 4-cyanobenzaldehyde reduction, at 10 µM, stronger effect = higher value
# Sequence of Voltage-gated potassium channel subunit beta-2 (Rattus norvegicus) (P62483 whole entry, looked up): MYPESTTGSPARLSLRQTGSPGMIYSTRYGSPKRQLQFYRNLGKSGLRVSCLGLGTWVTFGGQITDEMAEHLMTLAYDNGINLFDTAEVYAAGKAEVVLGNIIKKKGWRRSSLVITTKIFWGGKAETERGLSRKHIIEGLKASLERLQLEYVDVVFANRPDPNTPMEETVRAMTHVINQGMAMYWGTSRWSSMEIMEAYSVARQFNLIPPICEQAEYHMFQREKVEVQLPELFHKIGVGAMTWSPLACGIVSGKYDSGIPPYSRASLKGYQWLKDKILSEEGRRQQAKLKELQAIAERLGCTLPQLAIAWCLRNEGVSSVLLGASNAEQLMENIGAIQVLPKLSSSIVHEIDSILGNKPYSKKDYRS
# [5] = target: Voltage-gated potassium channel subunit beta-2 (Rattus norvegicus) (UniProt P62483); experiment: KvBeta positive modulators, primary screen, biochemical, NADPH fluorescence (AID 623;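 active = NADPH fluorescence slope more negative than the mean of all samples by about 3 SD, 99.7% confidence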;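 note: fluorescence intensity change per second fitted from 20 to 320 s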); details: Recombinant KvBeta, NADPH fluorescence decrease slope, 10 min; at 10 µM; stronger effect = lower value
# [6] = target: Alpha-2C adrenergic receptor (Homo sapiens) (UniProt P18825); experiment: modulators of alpha2C/GIRK thallium flux, primary screen, cell-based, HEK293 alpha2C/GIRK1/2 (AID 624); details: thallium flux BTC fluorescence, at 10 µM, actives lie on both sides;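 note: slope of fluorescence ratio to pre-addition baseline per second over 15 to 24 s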
# Sequence of Alpha-2C adrenergic receptor (Homo sapiens) (P18825 whole entry, looked up): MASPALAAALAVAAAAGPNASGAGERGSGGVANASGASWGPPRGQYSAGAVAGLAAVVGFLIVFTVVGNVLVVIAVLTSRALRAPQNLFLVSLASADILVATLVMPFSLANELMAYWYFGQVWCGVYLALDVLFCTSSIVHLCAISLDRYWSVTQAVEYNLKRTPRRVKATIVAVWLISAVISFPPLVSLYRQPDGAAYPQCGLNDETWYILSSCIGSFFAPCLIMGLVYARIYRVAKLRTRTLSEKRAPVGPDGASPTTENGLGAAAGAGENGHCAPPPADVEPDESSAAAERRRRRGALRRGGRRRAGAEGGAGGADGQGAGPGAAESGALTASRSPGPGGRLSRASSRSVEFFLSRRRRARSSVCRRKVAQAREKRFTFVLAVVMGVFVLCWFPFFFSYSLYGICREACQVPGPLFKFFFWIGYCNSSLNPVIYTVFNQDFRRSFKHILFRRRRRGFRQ
# [7] = inhibitors of Sendai virus-induced IRF3 signaling, primary screen, TLR/RLR signaling modifier project, cell-based, Sendai virus stimulus, luciferase, 10K MLSCN set (AID 602276;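 active = inhibition at or above 50% at 10 µM; inactive = inhibition below 50%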;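 note: firefly luciferase from ISG56 promoter only with Renilla not read in this screen; 0% = Sendai virus plus DMSO and 100% = medium plus DMSO without virus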); details: HEK293 RL24 IRF3 luciferase reporter, at 10 µM, stronger effect = higher value
# [8] = inhibitors of poly I:C-induced TLR3 signaling, primary screen, cell-based, poly I:C stimulus, luciferase, 10K MLSCN set (AID 602277;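 active = inhibition of the reporter signal at or above 50%; inactive = inhibition below 50%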); details: HEK293-TLR3 RL24 IRF3 luciferase reporter, at 10 µM, stronger effect = higher value
Compound,cell count [1],inhibition [1],inhibition of aggregation [2],nuclei count [2] [%],inhibition [3],nuclei count [3] [%],fluorescence slope [4],NADPH fluorescence slope [5],slope [6],inhibition [7],inhibition [8]
O=C(CSc1nnc(-c2ccccc2)o1)N1CCN(c2ccccc2)CC1,220,12.5% (inactive),-9.2% (inactive),88.7,-98.1% (inactive),105,-0.406 (inactive),-3.6e-05 (inactive),0.0062 (inactive),5.38% (inactive),2.42% (inactive)
Cc1ccc2nsnc2c1S(=O)(=O)N(Cc1cc2cccc(C)c2[nH]c1=O)CC1CCCO1 (centres undefined),641,2.6% (inactive),6.3% (inactive),108,42.1% (inactive),92.6,-0.578 (inactive),-6.5e-05 (inactive),0.00367 (inactive),32.9% (inactive),18.9% (inactive)
CCC1(C(=O)OC)NC(c2cccc(F)c2)C2C(=O)N(C)C(=O)C21 (centres undefined),715,-1.8% (inactive),11.4% (inactive),101,-167% (inactive),112,-0.272 (inactive),-5.7e-05 (inactive),0.00554 (inactive),14.4% (inactive),30.6% (inactive)
c1ccc(CCn2nnnc2C(c2cccs2)N2CCOCC2)cc1 (centres undefined),675,-8.6% (inactive),-16% (inactive),124,-74.9% (inactive),106,-0.488 (inactive),-0.000173 (inactive),0.00462 (inactive),4.38% (inactive),17.4% (inactive)
Cc1c(NC(=O)C2CCCCN2S(=O)(=O)c2ccc(Cl)cc2)c(=O)n(-c2ccccc2)n1C (centres undefined),699,-4.2% (inactive),-14.5% (inactive),112,2% (inactive),109,-0.604 (inactive),1.8e-05 (inactive),0.00694 (inactive),9.42% (inactive),-3.63% (inactive)
C=CCc1ccccc1OCCCCN1CCCC1,750,-8% (inactive),9.9% (inactive),87.9,-10.4% (inactive),114,-0.497 (inactive),-3.1e-05 (inactive),0.00605 (inactive),-11.7% (inactive),19.4% (inactive)
O=C(C1CCN(c2nnc(-n3cccc3)s2)CC1)N1CCOCC1,661,-2.9% (inactive),6.4% (inactive),123,-50.3% (inactive),102,-0.418 (inactive),-4.1e-05 (inactive),0.00592 (inactive),7.65% (inactive),18% (inactive)
N#Cc1ccccc1NC(=O)CSc1nnc(-c2ccccc2)n1-c1ccccc1,556,-25.3% (inactive),-20.9% (inactive),99.9,-1.6% (inactive),83.7,-0.603 (inactive),-1.9e-05 (inactive),0.00673 (inactive),1.9% (inactive),24.8% (inactive)
Cn1cc(C2NC(=O)c3c(sc4c3CCCC4)N2)c2ccccc21 (centres undefined),561,9.2% (inactive),17.3% (inactive),98.8,-37.2% (inactive),112,-0.384 (inactive),3.8e-05 (inactive),0.00476 (inactive),2.79% (inactive),21.2% (inactive)
O=C(C1CCCN(S(=O)(=O)c2cnc[nH]2)C1)N1CCN(c2ccc(Cl)cc2)CC1 (centres undefined),566,8% (inactive),-31.8% (inactive),103,-71.3% (inactive),123,-0.523 (inactive),3.4e-05 (inactive),0.00672 (inactive),-6.86% (inactive),0.571% (inactive)
COc1ccc(Br)cc1CNC(=O)CCc1nc(-c2ccc(C)cc2)no1,517,-4% (inactive),-13.7% (inactive),98.4,-2.8% (inactive),120,-0.314 (inactive),-6.4e-07 (inactive),0.00305 (inactive),15.2% (inactive),28.1% (inactive)
COc1cccc(OCc2nc3ccccc3[nH]2)c1,596,-4.8% (inactive),3.2% (inactive),102,-75.3% (inactive),114,-0.57 (inactive),-9.8e-06 (inactive),0.0079 (inactive),-67.8% (inactive),-190% (inactive)
CC(C)c1nnc(SCC(=O)NCc2ccco2)n1C,248,2.2% (inactive),-12.1% (inactive),77,21.4% (inactive),86.7,-0.485 (inactive),1.5e-05 (inactive),0.00695 (inactive),3.77% (inactive),97.8% (active)
COc1ccc(CNc2nc(NCc3ccc(OC)cc3)n(S(C)(=O)=O)n2)cc1,292,-0.9% (inactive),26% (inactive),86.3,47% (inactive),95.3,-0.626 (inactive),-1.8e-05 (inactive),0.00366 (inactive),2.7% (inactive),-1.73% (inactive)
